According to PubChem BioAssay (NCATS):
Several values for one entry are separate records, joined by “and”; a condition that tells them apart may be missing. Equal entries are not always repeated. A number with no mark means an inactive call. Results filed as inconclusive are left out. Where a call stands in place of a potency, no number is given. Activity calls are given as the source filed them. Unless noted, the call rests on the fitted dose curve; in most records, active means well fitted curve in the direction sought with a large enough effect; inconclusive means small, poorly fitted or top-dose-only effect, or another doubt; inactive means no such curve, though single readings can be large; an effect the other way counts as inactive or inconclusive.

How the values were obtained:
[1] = P-glycoprotein substrates identified in KB-8-5-11 adenocarcinoma cell line, qHTS therapeutic library screen (AID 1346987); further: nearly all actives have a fitted effect of over 65% in size; further: potency means the concentration at half of the fitted maximal effect
How it was run: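 Luminescence from CellTiter-Glo, read 5 min after addition, quantified survival of KB-8-5-11 (P-gp-overexpressing) cells exposed to compounds for 72 h. AC50 was derived from concentration-response curves.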

[2] = molecular target: T1, Hexokinase-4 (Homo sapiens) + Glucokinase regulatory protein (Homo sapiens) (UniProt P35557+Q14397); experiment: qHTS assay for inhibitors of recombinant human GCK-GKRP interaction: Diaphorase-coupled assay (AID 743205)
T1 sequence (P35557 whole entry, looked up): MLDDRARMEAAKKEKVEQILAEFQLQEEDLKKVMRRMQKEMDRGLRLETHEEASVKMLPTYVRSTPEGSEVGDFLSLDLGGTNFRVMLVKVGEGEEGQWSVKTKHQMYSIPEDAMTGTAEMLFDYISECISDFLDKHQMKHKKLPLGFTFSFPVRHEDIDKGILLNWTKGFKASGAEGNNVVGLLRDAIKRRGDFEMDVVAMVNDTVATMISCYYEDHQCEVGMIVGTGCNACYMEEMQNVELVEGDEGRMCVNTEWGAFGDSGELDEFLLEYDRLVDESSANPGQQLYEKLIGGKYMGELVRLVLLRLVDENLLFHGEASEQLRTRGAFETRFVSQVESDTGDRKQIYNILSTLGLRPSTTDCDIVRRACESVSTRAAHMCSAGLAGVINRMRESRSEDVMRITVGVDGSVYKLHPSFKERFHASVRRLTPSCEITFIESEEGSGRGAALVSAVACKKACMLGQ
T1 sequence (Q14397 whole entry, looked up): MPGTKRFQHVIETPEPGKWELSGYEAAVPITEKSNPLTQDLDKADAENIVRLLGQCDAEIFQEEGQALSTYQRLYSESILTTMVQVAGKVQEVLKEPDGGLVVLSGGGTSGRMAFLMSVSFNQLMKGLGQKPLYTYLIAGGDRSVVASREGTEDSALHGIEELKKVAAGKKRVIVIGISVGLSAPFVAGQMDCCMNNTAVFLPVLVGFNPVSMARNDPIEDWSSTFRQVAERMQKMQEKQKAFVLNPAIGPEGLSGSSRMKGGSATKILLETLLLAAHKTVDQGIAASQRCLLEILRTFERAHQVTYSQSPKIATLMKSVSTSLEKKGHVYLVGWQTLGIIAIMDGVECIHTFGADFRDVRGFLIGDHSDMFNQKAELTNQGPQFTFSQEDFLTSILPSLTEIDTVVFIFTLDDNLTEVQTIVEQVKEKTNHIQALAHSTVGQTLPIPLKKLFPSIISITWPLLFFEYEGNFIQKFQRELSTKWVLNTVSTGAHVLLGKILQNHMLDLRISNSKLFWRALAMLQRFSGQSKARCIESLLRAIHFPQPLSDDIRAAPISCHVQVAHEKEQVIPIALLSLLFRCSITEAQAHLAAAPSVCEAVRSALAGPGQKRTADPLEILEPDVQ
How it was run: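 GST-GCK (10 nM) with FLAG-GKRP (10 nM), 5 mM glucose and 0.4 mM ATP in pH 7.6 Hepes; compounds preincubated 20 min with substrate. G6PDH/diaphorase coupling converts resazurin to resorufin, read kinetically (ex 525/em 590 nm) for 30 min.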

[3] = molecular target: T1, Hexokinase-4 (Homo sapiens) + Glucokinase regulatory protein (Homo sapiens); experiment: qHTS assay for inhibitors of recombinant human GCK-GKRP interaction: ADP-Glo assay (AID 743206)
How it was run: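 Pin-transferred compounds meet a 15 nM GST-GCK/15 nM FLAG-GKRP/2 uM S6P mix (dispense concentrations). ATP is then added to 0.4 mM final with 5 mM glucose, and the reaction runs 60 min at room temperature. ADP is quantified luminescently.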

[4] = molecular target: T1, Hexokinase-4 (Homo sapiens) + Glucokinase regulatory protein (Homo sapiens); experiment: qHTS assay for inhibitors of recombinant human GCK-GKRP interaction: HTRF assay (AID 743207)
How it was run: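 GST-GCK and FLAG-GKRP (5 nM each) were combined with 2 uM S6P in pH 7.1 Hepes/MgCl2/KCl/DTT buffer, then compound and anti-FLAG XL665/anti-GST K antibodies were added. After 60 min at room temperature, HTRF 665/615 nm emission was read.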

[5] = qHTS Assay for Identifying Gametocytocidal Compounds (AID 743244);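 further: actives lower the fluorescent signal which means gametocytes are killed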; details: P. falciparum 3D7 stage III-V gametocytes, alamarBlue, 72 h; max response: stronger effect = lower value
How it was run: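 A resazurin-based viability read-out was applied to mature P. falciparum gametocytes: 72 h compound treatment, then 24 h dye incubation, with falling fluorescence signalling gametocytocidal effect.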

[6] = molecular target: Atrial natriuretic peptide receptor 1 (Homo sapiens) (UniProt P16066); experiment: Natriuretic polypeptide receptor (hNpr1) antagonism - Pilot screen (AID 1347049; calls by dose curve;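 further: HEK293 cells with hNpr1 and GloSensor cGMP luciferase stimulated by 0.1 nM hNppA; agonist-evoked cGMP luminescence read 20 min after hNppA addition; series mostly up to about 58 µM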)
Atrial natriuretic peptide receptor 1 (Homo sapiens), sequence (P16066 whole entry, looked up): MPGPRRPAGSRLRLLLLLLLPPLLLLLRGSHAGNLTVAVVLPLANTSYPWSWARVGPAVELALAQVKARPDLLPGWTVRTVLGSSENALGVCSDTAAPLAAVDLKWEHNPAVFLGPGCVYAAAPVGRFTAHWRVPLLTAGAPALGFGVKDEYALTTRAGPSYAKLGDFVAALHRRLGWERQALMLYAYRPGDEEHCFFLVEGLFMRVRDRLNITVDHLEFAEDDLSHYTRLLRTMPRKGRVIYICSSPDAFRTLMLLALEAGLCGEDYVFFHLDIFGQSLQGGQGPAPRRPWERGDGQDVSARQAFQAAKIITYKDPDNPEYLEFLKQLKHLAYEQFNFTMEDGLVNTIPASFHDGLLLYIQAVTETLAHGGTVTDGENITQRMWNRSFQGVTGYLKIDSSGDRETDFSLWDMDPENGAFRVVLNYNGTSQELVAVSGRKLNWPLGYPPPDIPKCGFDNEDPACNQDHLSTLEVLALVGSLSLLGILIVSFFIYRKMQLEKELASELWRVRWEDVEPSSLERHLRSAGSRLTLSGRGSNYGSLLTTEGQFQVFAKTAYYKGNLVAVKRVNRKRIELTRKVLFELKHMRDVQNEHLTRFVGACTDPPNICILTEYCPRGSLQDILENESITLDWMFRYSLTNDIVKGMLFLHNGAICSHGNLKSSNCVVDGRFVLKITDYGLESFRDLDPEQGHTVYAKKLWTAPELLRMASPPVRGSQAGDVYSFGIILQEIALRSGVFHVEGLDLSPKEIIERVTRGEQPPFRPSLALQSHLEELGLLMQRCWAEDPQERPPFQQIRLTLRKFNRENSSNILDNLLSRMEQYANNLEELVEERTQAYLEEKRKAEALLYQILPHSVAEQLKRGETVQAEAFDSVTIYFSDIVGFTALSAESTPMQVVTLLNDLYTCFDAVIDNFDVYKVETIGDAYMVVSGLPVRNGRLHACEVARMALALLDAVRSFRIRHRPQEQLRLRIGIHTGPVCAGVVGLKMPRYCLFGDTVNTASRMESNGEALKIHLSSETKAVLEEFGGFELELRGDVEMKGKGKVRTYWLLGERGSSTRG
How it was run: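 Receptor antagonism read as cGMP-dependent luminescence in hNpr1/pGS-40F HEK293 cells: pre-read after 30 min compound exposure, post-read 20 min after hNppA agonist at 0.1 nM final, all at room temperature, protected from light; A-71915 titration as control.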

[7] = molecular target: Atrial natriuretic peptide receptor 2 (Homo sapiens) (UniProt P20594); experiment: Natriuretic polypeptide receptor (hNpr2) antagonism - Pilot subtype selectivity assay (AID 1347050; calls by dose curve)
Atrial natriuretic peptide receptor 2 (Homo sapiens), sequence (P20594 whole entry, looked up): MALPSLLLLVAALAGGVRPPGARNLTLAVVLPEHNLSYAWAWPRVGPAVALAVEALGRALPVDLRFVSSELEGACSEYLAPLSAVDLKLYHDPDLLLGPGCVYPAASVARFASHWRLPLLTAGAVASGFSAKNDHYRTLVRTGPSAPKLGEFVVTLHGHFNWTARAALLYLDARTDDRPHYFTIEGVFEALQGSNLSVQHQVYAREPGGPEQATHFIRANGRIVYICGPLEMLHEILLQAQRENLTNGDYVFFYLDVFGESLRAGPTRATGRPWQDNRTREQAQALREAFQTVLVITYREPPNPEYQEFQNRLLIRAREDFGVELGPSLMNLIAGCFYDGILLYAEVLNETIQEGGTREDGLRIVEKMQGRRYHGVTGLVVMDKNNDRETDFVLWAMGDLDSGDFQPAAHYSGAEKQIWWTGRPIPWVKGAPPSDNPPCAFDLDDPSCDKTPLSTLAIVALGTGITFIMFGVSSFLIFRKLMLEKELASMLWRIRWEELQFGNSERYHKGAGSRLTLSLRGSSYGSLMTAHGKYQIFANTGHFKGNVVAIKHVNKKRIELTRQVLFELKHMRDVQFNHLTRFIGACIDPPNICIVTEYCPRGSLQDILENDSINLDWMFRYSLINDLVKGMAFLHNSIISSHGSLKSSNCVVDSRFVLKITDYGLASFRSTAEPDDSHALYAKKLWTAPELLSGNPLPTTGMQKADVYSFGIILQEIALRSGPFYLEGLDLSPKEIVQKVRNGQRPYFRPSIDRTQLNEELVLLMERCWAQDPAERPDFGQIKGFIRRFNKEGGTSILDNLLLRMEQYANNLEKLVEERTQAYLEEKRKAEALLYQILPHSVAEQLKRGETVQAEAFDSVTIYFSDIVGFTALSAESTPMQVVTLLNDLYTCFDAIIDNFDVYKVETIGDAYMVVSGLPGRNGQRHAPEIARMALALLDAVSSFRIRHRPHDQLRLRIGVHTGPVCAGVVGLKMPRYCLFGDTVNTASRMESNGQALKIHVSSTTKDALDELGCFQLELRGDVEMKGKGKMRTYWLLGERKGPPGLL
How it was run: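 Antagonist mode: compounds (LOPAC1280, seven 1:5 dilutions) added 30 min before 1 nM hNppC stimulation of hNpr2-HEK293 cGMP-sensor cells; luminescence read before and 20 min after agonist at ambient temperature.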

[8] = molecular target: Parathyroid hormone/parathyroid hormone-related peptide receptor (Homo sapiens) (UniProt Q03431); experiment: qHTS for PTHR1 Agonists: Optimization Screen against the NCGC LOPAC library (AID 1347079);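 further: GloSensor cAMP luminescence in HEK-293 GP2 cells expressing human PTHR1 with IBMX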
Parathyroid hormone/parathyroid hormone-related peptide receptor (Homo sapiens), sequence (Q03431 whole entry, looked up): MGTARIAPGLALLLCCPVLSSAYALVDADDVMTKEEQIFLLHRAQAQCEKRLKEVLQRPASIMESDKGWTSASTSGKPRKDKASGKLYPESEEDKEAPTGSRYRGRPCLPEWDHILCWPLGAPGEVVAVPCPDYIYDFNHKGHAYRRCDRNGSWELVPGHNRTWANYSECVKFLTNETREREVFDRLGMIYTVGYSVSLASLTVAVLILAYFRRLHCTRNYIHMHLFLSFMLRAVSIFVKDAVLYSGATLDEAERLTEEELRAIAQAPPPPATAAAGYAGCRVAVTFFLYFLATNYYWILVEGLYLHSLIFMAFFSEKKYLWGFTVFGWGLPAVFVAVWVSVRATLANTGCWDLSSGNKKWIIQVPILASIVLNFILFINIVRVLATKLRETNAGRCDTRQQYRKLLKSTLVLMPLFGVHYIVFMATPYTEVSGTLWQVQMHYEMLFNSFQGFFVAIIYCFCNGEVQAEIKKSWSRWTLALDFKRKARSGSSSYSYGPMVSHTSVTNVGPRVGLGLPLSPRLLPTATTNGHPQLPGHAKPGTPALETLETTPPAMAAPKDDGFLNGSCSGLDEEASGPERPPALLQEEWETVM
How it was run: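 HEK-293 GP2 cells, PTHR1 + GloSensor cAMP; 3000 cells/well, o/n. Luciferin + IBMX 0.5mM each (stock), 1 hr 37C. Cpd titration, 1 hr 37C. Lum after 15 min RT. Ctrl M-PTH(1-15) top 10uM.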

Structure (SMILES): C1=Cc2ccccc2C(=C2CCN(CCCCc3nn[nH]n3)CC2)c2ccccc21
- Potency [1]: inactive

Structure (SMILES): C/C(=C/CO)CCC1C(C)CCC2C(C)(C)CCCC12C (stereo not drawn)
- Potency [1]: inactive

Structure (SMILES): COc1cc2c(Nc3cc(F)c(Cl)c(Cl)c3)ncnc2cc1OCC1CCCN(C)CCC1
- Potency [1]: 16.4 µM (active)

Structure (SMILES): Cc1ccc(C)c(NS(=O)(=O)c2cc(C(=O)Nc3ccccc3-c3ccccc3)ccc2C)c1
- Potency [1]: 16.4 µM (active)

Structure (SMILES): CC(=O)OC/C(=C/C(=O)O)CC[C@@H]1C(C=O)=CC[C@@H]2C(C)(C)CCC[C@@]12C
- Potency [1]: inactive

Structure (SMILES): CC(=O)Nc1cccc(-c2csc(Nc3cc(C)ccn3)n2)c1
- Potency [1]: inactive

Structure (SMILES): Cn1ncc(Cl)c1-c1cc(C(=O)NC(CN)Cc2ccc(F)c(F)c2)oc1Cl (stereo not drawn)
- Potency [1]: 14.6 µM (active)

Structure (SMILES): C/C=C/C=C/C=C/C(=O)O[C@@H]1C=C(CO)C(O)(C(=O)OC)[C@@]2(C)CCCC(C)(C)C12 (stereo partly drawn)
- Potency [1]: inactive

Structure (SMILES): CCOC(=O)N1c2ccc(C(F)(F)F)cc2C(N(Cc2cc(C(F)(F)F)cc(C(F)(F)F)c2)C(=O)OC)CC1CC (stereo not drawn)
- Potency [1]: inactive

Structure (SMILES): COc1cc2nc(C3CC3)nc(N3CCN(c4ccccc4OC)CC3)c2cc1OC
- Potency [1]: 20.6 µM (active)

Structure (SMILES): COCc1c(Cl)ccc2c1CC[C@H]2c1ncc[nH]1
- Potency [1]: inactive

Structure (SMILES): CC[N+]1(C/C2=C/CCCCCC2)CCC(NC(=O)C2c3cc(Cl)ccc3Oc3ccc(Cl)cc32)CC1 (stereo not drawn)
- Potency [1]: inactive

Structure (SMILES): CC(C)=C[C@@H]1[C@H](CO[C@@H]2O[C@H](CO)[C@@H](O)[C@H](O)[C@H]2O)C1(C)C
- Potency [1]: inactive

Structure (SMILES): C[C@@H](N[C@H]1CCCC[C@@H]1NC(=O)c1ccc(Cl)cc1)c1cccc2ccccc12
- Potency [1]: 23.1 µM (active)

Structure (SMILES): CC(=O)O[C@H]1C[C@@H]2CC[C@@H]3[C@H](CC[C@@]4(C)[C@H]3C[C@H](N3CC[N+](C)(C)CC3)[C@@H]4OC(C)=O)[C@@]2(C)C[C@@H]1N1CC[N+](C)(C)CC1
- Potency [1]: inactive

Structure (SMILES): COc1cc(C(N)=O)nc(-c2ccccn2)c1O
- Potency [1]: inactive

Structure (SMILES): C[C@H](Oc1cc(-n2cnc3ccc(CN4CCN(C)CC4)cc32)sc1C(N)=O)c1ccccc1C(F)(F)F
- Potency [1]: 4.61 µM (active)

Structure (SMILES): CCN1CCN(Cc2ccc(NC(=O)c3ccc(C)c(Oc4ncnc5[nH]c(C)cc45)c3)cc2C(F)(F)F)CC1
- Potency [1]: 20.6 µM (active)

Structure (SMILES): CCCCCCCCn1cc(CN(CC)CC)c2cc(-c3cnc(N)nc3)ccc21
- Potency [1]: 18.4 µM (active)

Structure (SMILES): S=C(c1ccc(-c2ccc(Cl)c(Cl)c2)o1)N1CCCCC1
- Potency [1]: inactive

Structure (SMILES): CC(=O)O[C@@]12CO[C@@H]1C[C@H](O)[C@@]1(C)C(=O)[C@H](O)C3=C(C)[C@@H](OC(=O)[C@H](O)[C@@H](NC(=O)OC(C)(C)C)c4ccccc4)C[C@@](O)([C@@H](OC(=O)c4ccccc4)C12)C3(C)C (stereo partly drawn)
- Potency [1]: 0.126 µM (active)

Structure (SMILES): Cn1cc(-c2ccc(S(=O)(=O)n3ccc(/C=C/C(=O)Nc4ccccc4N)c3)cc2)cn1
- Potency [1]: 2.59 µM (active)

Structure (SMILES): COc1ccccc1N1CCN(CC(C(=O)NC(C)(C)C)c2ccccc2)CC1 (stereo not drawn)
- Potency [1]: inactive

Structure (SMILES): C=CS(=O)(=O)O
- Potency [1]: inactive

Structure (SMILES): CCNC(=O)N1CCCN(c2ccc(C(=O)NCCc3ccc(Cl)cc3Cl)cc2NC(=O)c2cccc(Cl)c2)CC1
- Potency [1]: inactive

Structure (SMILES): O=C(O)c1ccc(S(=O)(=O)N(Cc2ccc(OC(F)(F)F)cc2)c2ncc(C(F)(F)F)cc2Cl)cc1
- Potency [1]: inactive

Structure (SMILES): CC(=O)NCc1cccc(OC[C@@H](O)CNCCc2ccc(NS(=O)(=O)c3ccccc3)cc2)c1
- Potency [1]: inactive

Structure (SMILES): CC[C@@H](Nc1c(Nc2cccc(C(=O)N(C)C)c2O)c(=O)c1=O)c1cc(C(C)C)co1
- Potency [1]: inactive

Structure (SMILES): COc1ccc(NC(=O)c2ccc(C(=N)N(C)C)cc2)c(C(=O)Nc2ccc(Cl)cn2)c1
- Potency [1]: inactive

Structure (SMILES): Cc1ccc(OC[C@H](O)[C@H](C)NC(C)C)c2c1CCC2
- Potency [1]: inactive

Structure (SMILES): COc1ccc(C2(CNC(=O)c3ccc(NC(=O)c4ccco4)cc3)CCOCC2)cc1
- Potency [1]: inactive

Structure (SMILES): Nc1nc2c(s1)CCN(Cc1ccc(Cl)cc1)CC2
- Potency [1]: inactive

Structure (SMILES): Fc1ccc2[nH]ccc2c1-c1nc(N2CCOCC2)c2sc(CN3CCN(CC4CC4)CC3)cc2n1
- Potency [1]: 20.6 µM (active)

Structure (SMILES): CC1=C2C[C@@]3(C)C(CCC[C@@H]3C)C(O)C2OC1=O (stereo partly drawn)
- Potency [1]: inactive

Structure (SMILES): NCCCC(=O)O
- outcome [2]: inactive
- outcome [3]: inactive
- outcome [4]: inactive
- max response [5]: 8.69% and -6.82%
- outcome [6]: inactive
- Potency [7]: inactive
- outcome [8]: inactive

Structure (SMILES): C[N+](C)(CCCCCC[N+](C)(C)C1c2ccccc2-c2ccccc21)C1c2ccccc2-c2ccccc21
- max response [5]: -0.956%
- Potency [1]: inactive
